Source: PubChem BioAssay (several laboratories)
Hits are enriched below; roughly 4.6% of the tested compounds scored in any of these assays.
KLK7 zymogen act = proKLK7 (human) activation, primary screen. P49862. AID 652039. purified proKLK7, EDANS-DABCYL substrate fluorescence; 100% is mature enzyme control, 0% vehicle. actives 0.9% (n = 370,000). activation, % at 7 µM;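 active = activation above the mean of all tested compounds plus 3 SD, computed per campaign excluding outliers beyond control limits, cut at about 13% in these data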
ADAM10 inh = ADAM10 inhibition, QFRET primary screen; recombinant ADAM10, EDANS/DABCYL FRET peptide cleavage, 3 h; inhibition, % at 7 µM; actives 0.62% (n = 370,000); AID 720582;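 active = inhibition above a per-campaign cutoff equal to the mean of compounds falling between control-based bounds plus 3 SD, cut at about 20% in these data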;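 also: 0% = DMSO wells while the 100% control is not disclosed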
Target sequence (O14672 214-748 limits assumed): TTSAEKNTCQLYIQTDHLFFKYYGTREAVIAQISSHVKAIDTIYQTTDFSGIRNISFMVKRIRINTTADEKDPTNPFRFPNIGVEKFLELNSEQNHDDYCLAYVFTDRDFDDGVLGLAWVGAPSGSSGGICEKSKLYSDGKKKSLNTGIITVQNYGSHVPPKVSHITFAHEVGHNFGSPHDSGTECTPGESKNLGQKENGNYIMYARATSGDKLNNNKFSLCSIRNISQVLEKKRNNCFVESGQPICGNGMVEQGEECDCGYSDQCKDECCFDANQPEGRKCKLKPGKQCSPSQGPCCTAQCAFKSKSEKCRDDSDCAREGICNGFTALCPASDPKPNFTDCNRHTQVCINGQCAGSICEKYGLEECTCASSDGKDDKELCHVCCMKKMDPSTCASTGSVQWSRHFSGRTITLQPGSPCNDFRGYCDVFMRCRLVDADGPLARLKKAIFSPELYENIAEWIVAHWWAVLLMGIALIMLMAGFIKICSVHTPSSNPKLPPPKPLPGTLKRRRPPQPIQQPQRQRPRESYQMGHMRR
FAS TE block = blocks the thioesterase domain of human fatty acid synthase. AID 602261. recombinant FAS-TE, OMFH fluorogenic substrate, fluorescence endpoint. P49327. actives 0.67% (n = 360,000). inhibition, % at 15 µM;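 active = compounds whose normalised, plate-corrected inhibition of enzyme fluorescence in the single-dose primary screen is 50% or more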;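 also: 0% = DMSO with enzyme and 100% = substrate without enzyme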
GRIN3A LBD mod = NR3A (human) ligand-binding domain modulation; NR3A LBD differential scanning fluorimetry, Tm shift; 0% = protein alone, 100% = glycine-bound protein; Tm shift relative to glycine control, % at 25 µM; actives 2.5% (n = 340,000);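 active = melting temperature shift of at least 10% of the positive control shift, at one fixed dose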
ADAM17 inh = inhibits human ADAM17; recombinant ADAM17, EDANS/DABCYL FRET peptide cleavage; inhibition, % at 6.95 µM; actives 0.83% (n = 370,000);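 active = inhibition above the mean of compounds lying between control limits plus 3 SD, set per campaign, cut at about 8.5% in these data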;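 also: 0% = DMSO-only wells as the low control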
KLK7 act conf = proKLK7 activation, confirmation; shares compounds with KLK7 zymogen act; purified proKLK7, EDANS-DABCYL substrate fluorescence; scaled: vehicle 0, mature enzyme 100; activation, % at 7 µM; actives 68% (n = 3,200);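 active = activation, as change over the incubation, above the mean of all tested compounds plus 3 SD, cut at about 13% in these data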
EDANS-DABCYL int = counter-screen for kallikrein-7 activators: EDANS-DABCYL optical interference; shares compounds with KLK7 zymogen act; EDANS-DABCYL substrate fluorescence interference, no enzyme, 4 h; solvent 0%, active enzyme control 100%; activation, % at 7 µM; actives 80% (n = 3,200);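 active = activation above the all-compound mean plus 3 SD, ignoring values outside control-based bounds, cut at about 4.8% in these data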;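 also: value is the 4 h activation minus the activation read at time zero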
ADAM10 confirm = confirmation of inhibitors of human ADAM10. shares compounds with ADAM10 inh. ADAM10 QFRET peptide cleavage, EDANS fluorescence. inhibition, % at 6.95 µM. actives 1% (n = 2,100);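 active = inhibition above about 20% chosen separately for each screening run, limit read from the data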;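 also: 0% = DMSO wells and 100% = marimastat wells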
ADAM17 counter = inhibits human ADAM17 in ADAM10 exosite counter-screen; shares compounds with ADAM10 inh; ADAM17 QFRET peptide cleavage, EDANS fluorescence; inhibition, % at 6.95 µM; actives 0.5% (n = 2,100); AID 743214;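 active = mean triplicate inhibition above the solvent-only control wells' mean plus 3 SD, cut at about 12% in these data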;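 also: 0% = DMSO wells and 100% = marimastat wells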
ADAM10 counter = ADAM10 inhibition, counter-screen for ADAM17 exosite hits; actives 47% (n = 2,900); shares compounds with ADAM17 inh; recombinant ADAM10, EDANS/DABCYL FRET peptide cleavage, 3 h; inhibition, % at 6.95 µM; AID 743256;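 active = mean inhibition over the triplicate runs exceeds the activity threshold set in the earlier primary screen, cut at about 20% in these data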;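 also: 0% = DMSO wells and 100% = marimastat wells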
ADAM17 confirm = confirmation of inhibitors of human ADAM17; shares compounds with ADAM17 inh; recombinant ADAM17, EDANS/DABCYL QFRET peptide cleavage; inhibition, % at 6.95 µM; actives 65% (n = 2,900); AID 743257;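 active = mean inhibition across replicates above the hit cutoff set in the primary screen, cut at about 8.5% in these data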;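 also: 0% = DMSO wells and 100% = marimastat wells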
* marks the source's active call; other numbers are inactive results; i = inactive; x = no result shown.

SMILES	KLK7 zymogen act	ADAM10 inh	FAS TE block	GRIN3A LBD mod	ADAM17 inh	KLK7 act conf	EDANS-DABCYL int	others
CNC(=O)NC(=O)C(C)OC(=O)c1c2c(nc3ccccc13)/C(=C/c1cccs1)CC2 (stereo not given)	50*	-29	3	1	-7	85*	73*
CC(CC(=O)Nc1ccc2c(c1)c(=O)n(C)n2Cc1ccc(F)cc1)C(F)(F)F (stereo not given)	16*	i	-3	x	i	-8	-11
CN1c2ccc(Cl)cc2C(=O)NC1C1CC=CCC1 (stereo not given)	14*	-498	1	3	-171	-5	-9
C=CCOc1ccc(/C=N/NC(=O)c2c(C)nc3ccc(Cl)cn23)cc1	23*	2	1	-2	2	348*	333*
CCOC(=O)c1c(NC(=O)COC(=O)c2nccnc2N)sc2c1CCC2	11	-163	-5	0	-44	x	x
C=CC[C@H](CC(=O)N(CCO)Cc1ccccc1)C(=O)N[C@H](C)COC(=O)[C@@H](CC=C)CC(=O)OC(C)(C)C	0	0	1	-1	-2	x	x
COc1ccccc1N1C(=O)C2C(C(=O)c3ccccc3)=NN(c3ccc(Br)cc3)C2C1=O (stereo not given)	18*	1	10	-1	-3	-226	-164
Nc1ccc2nn(-c3ccc(F)cc3)nc2c1	45*	i	-2	-1	-219	66*	77*
Cc1cc(NCCCN2CCOCC2)n2c(nc3ccccc32)c1C#N	31*	i	-5	1	i	66*	64*
O=C(Nc1nc(-c2ccccc2)cs1)c1ccc(S(=O)(=O)N2CCc3ccccc32)cc1	14*	13	18	-5	9.7*	0	-2	ADAM10 counter=10;ADAM17 confirm=9.7*
O=C(Nc1cccc(NC(=O)c2cccs2)c1)c1ccc2c(c1)OCO2	0	6	8	7	-4	x	x
CCN1CCCCC(NC(=O)c2ccc(C)cc2)C1=O (stereo not given)	0	1	x	x	4	x	x
CCCN(C(=O)C1CCCN(c2ncnc3c2nc2n3CCCCC2)C1)c1ccccc1C (stereo not given)	0	7	x	x	-19	x	x
Cc1cnc(-c2nnc(N(C)C(=O)C3CCCO3)s2)cn1 (stereo not given)	74*	-57	-3	-3	-19	114*	108*
COc1ncccc1-c1cnc2cccnn12	34*	i	-8	x	-363	58*	58*
CCN(C(=O)c1cc2c(=O)n3ccccc3nc2n1C)C1CCCCC1	67*	i	0	-3	i	66*	80*
CN(C)CCCNC(=O)C[C@H]1C[C@H](C(=O)N2CCCCC2)[C@@]2(C)c3[nH]c4cc(-c5ccco5)ccc4c3CCN2C1=O	97*	-217	-4	-3	-55	86*	109*
Cc1cc(C)n(CCNC(=O)[C@@H](Cc2ccccc2)NC(=O)[C@H]2O[C@@H](n3ccc(=O)[nH]c3=O)[C@H](O)[C@@H]2O)n1	0	-14	x	x	-2	x	x
COP(=O)(c1ccc(N(C)C)cc1)C(O)c1ccccc1 (stereo not given)	29*	-12	-5	0	-7	0	0
NC(=O)N/N=C/c1ccccc1OC(=O)c1cc2ccccc2oc1=O	79*	-51	-3	-1	-18	259*	259*
COC(=O)N/N=C/c1ccc(-c2ccc(Cl)cc2Cl)o1	-4	3	11	-6	0	x	x
CN1CCN(S(=O)(=O)c2cccc(C(=O)N3CCN(c4ccccc4F)CC3)c2)CC1	0	3	-6	-1	-2	x	x
COc1cccc2[nH]c3c(=O)[nH]cnc3c12	13*	i	-8	-1	-388	10	14*
COc1ccc2nc3ccccc3[n+]([O-])c2c1	27*	i	-23	2	-140	32*	34*
CN(C)c1nc(N)c2nccnc2n1	21*	i	-8	0	-178	1	0
SMILES	KLK7 zymogen act	ADAM10 inh	FAS TE block	GRIN3A LBD mod	ADAM17 inh	KLK7 act conf	EDANS-DABCYL int	others
CC(C)OCCCn1c(=NC(=O)c2cccs2)c(C#N)cc2c(=O)n3ccccc3nc21	54*	i	25	0	i	68*	63*
N#Cc1cccc(NC(=O)OCCN2C(=O)CCC23CCC(c2ccccc2)CC3)c1 (stereo not given)	0	-3	x	x	-1	x	x
Cc1ccc(-c2nc3ccccc3[nH]2)cc1NC(=O)c1ccc2c(c1)OCO2	1	10	4	-25	-3	x	x
Nc1[nH]c(C(=O)c2ccc(Br)cc2)c(-c2c(F)cccc2F)c1C(=O)NCCc1c[nH]c2ccccc12	-1	5	x	x	4	x	x
CN1CCN(c2ccc(-c3ccc4ccccc4n3)cc2)CC1	28*	-246	0	0	-81	-4	-10
O=C(Nc1ccc2oc(=O)c(C(=O)O)cc2c1)Oc1ccccc1	100*	-208	-5	-1	-56	187*	181*
CCOC(=O)COc1ccc(/C=C2\NC(=S)N(CC)C2=O)cc1	0	6	14	2	6	x	x
COc1cc2c(cc1OC)CSC1C(=O)N(C)C(SC2)C(=O)N1C	0	2	x	x	3	x	x
COc1ccc(-c2cn3nc(C)c(C)nc3n2)cc1OC	-1	-18	-8	1	0	x	x
CC(=O)Nc1ccc(N(CC(O)Cn2c3ccccc3c3ccccc32)S(=O)(=O)c2ccc(C)cc2)cc1 (stereo not given)	-1	29*	31	22*	10*	x	x	ADAM10 confirm=10;ADAM17 counter=4;ADAM10 counter=41*;ADAM17 confirm=23*
O=C1CC(N2CCOCC2)=NC(=O)N1c1ccc(Br)cc1	-1	-10	x	x	5	x	x
